Measurements: ChEMBL document CHEMBL3433997, “St. Jude Leishmania screening dataset” (2016)

Columns and labels:
Format in all cases: functional
[1] = biological target: Solute carrier family 2, facilitated glucose transporter member 1 (Homo sapiens) (UniProt P11166); test: ST_JUDE_LEISH: Cytotoxicity at 2uM final concentration against transgenic Leishmania Mexicana promastigotes LmGLUT1 that are glucose transport deficient and complemented with the human glucose transporter GLUT1. Activity is measured by DNA content using SYBR green in vitro
Chain of Solute carrier family 2, facilitated glucose transporter member 1 (Homo sapiens) (P11166 whole entry): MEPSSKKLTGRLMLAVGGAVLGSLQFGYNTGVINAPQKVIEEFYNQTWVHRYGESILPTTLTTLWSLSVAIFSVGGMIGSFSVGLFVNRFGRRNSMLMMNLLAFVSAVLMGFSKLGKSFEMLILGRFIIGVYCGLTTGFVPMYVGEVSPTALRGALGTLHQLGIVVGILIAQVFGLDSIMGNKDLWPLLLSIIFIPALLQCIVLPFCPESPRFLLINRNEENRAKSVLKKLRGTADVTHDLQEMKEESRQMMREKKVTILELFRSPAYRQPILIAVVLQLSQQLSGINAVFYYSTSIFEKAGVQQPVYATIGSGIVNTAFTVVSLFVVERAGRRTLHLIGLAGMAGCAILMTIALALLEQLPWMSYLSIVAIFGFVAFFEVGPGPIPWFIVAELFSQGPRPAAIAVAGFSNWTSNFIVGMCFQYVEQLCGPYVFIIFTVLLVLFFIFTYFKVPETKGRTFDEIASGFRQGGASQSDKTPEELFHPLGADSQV

[2] = biological target: Hexose transporter 1 (Plasmodium falciparum) (UniProt O97467); test: ST_JUDE_LEISH: Cytotoxicity at 2uM final concentration against transgenic Leishmania Mexicana promastigotes LmPfHT that are glucose transport deficient and complemented with the Plasmodium falciparum hexose transporter. Activity is measured by DNA content using SYBR green in vitro
[3] = biological target: Glucose transporter (Leishmania mexicana) (UniProt O61059); test: ST_JUDE_LEISH: Cytotoxicity at 2uM final concentration against transgenic Leishmania Mexicana promastigotes LmGT2 that are glucose transport deficient and complemented with the L. Mexicana glucose transporter 2. Activity is measured by DNA content using SYBR green in vitro

Compound | inhibition [1] [%] | inhibition [2] [%] | inhibition [3] [%]
CN1CCN(CCCN(Cc2cccc(-c3ccc(CNCc4ccc5c(c4)OCO5)cc3)c2)C(=O)CCC2CCCC2)CC1 | 51.2 | 45.7 | 34.4
O=C(CSc1nc(-c2ccccc2Cl)ns1)Nc1ccc2c(c1)OCO2 | -0.52 | -0.45 | -1.67
Nc1nc(N)c2c(n1)CCC(c1ccccc1)C2 (centres undefined) | 2.39 | 1.07 | 1.39
COc1cc(CCCON2C(=N)N=C(N)NC2(C)C)cc(OC)c1OC | 1.04 | -0.26 | 1.06
COc1ccc(Nc2nccc(N3CCC(NC(=O)c4cccc(NC(C)=O)c4)C3)n2)cc1 (centres undefined) | 0.39 | 0.61 | 1.86
COc1ccc(C2C(C(=O)Nc3cc(C)ccc3OC)c3ccccc3C(=O)N2C)cc1 (centres undefined) | 5.62 | 5.84 | 1.74
O=C(Nc1ccc(-c2ccccc2)cc1)Nc1cccc(Cn2ncc(N3CCNCC3)c(Cl)c2=O)c1 | -0.79 | 1.65 | 6.76
COc1ccc(S(=O)(=O)N(CCCN2CCN(C)CC2)Cc2csc(-c3ccc(CNCc4ccccc4)cc3)n2)cc1 | -1.13 | 2.47 | 1.67
Cc1ccccc1C1CCN(C2CCC(NC(=O)c3ccc(-c4cccs4)s3)CC2)CC1 (centres undefined) | 2.14 | 1.24 | 1.93
O=C1CCCN1CCCNCc1ccc(-c2ccc(-c3nc4cc(F)ccc4[nH]3)cc2)cc1 | 11.9 | 13.3 | 12.3
O=C(/C=C/c1ccc(Cl)c(Cl)c1)NC1CCC(CN2CCC(Cc3cc4ccccc4[nH]3)CC2)CC1 (centres undefined) | 4.78 | 1.97 | 3.2
CNCCNCc1cccc(-c2ccc(-c3nc4ccccc4[nH]3)cc2)c1 | -1.56 | 0.67 | -0.51
Cc1cc(=NN=Cc2ccccc2F)c2cccc(C)c2[nH]1 | 3.9 | 5.38 | 0.4
Cc1onc(-c2ccccc2)c1-c1nc(NCCC(c2ccccc2)c2ccccc2)no1 | 9.17 | 9.89 | 6.9
Cc1nc2c(=O)sc3ccccc3c2n1Cc1ccccc1 | 0.4 | 7.03 | -1.55
O=C(Nc1ccc2c(c1)CCCN2S(=O)(=O)c1cccs1)c1cc([N+](=O)[O-])ccc1Cl | 5 | 8.25 | 3.5
Cc1ccc(CCOCCCCCNCC(O)c2cc(Cl)c(N)c(Cl)c2)cc1 (centres undefined) | 1.04 | -1.13 | 0.95
COc1ccc2[nH]c(C(=O)Nc3cccc(-c4ccc(CN(C)C)cc4)c3)cc2c1 | 3.16 | 1.78 | -0.5
Oc1c(CN2CCCC(C(F)(F)F)C2)cc(Cl)c2ccccc12 (centres undefined) | 1.85 | 2.27 | 3.06
COc1ccc2nccc([C@@H](O)CN3CCC(NCc4cc5ccccc5[nH]4)CC3)c2n1 | 46 | 59.2 | 62.5
COc1ccc(NC(=O)/C=C/c2ccc(Oc3ccccc3Cl)c([N+](=O)[O-])c2)cc1OCCN(C(C)C)C(C)C | -0.7 | -0.91 | -1.59
CCN1CCN(c2cc(C)c3cc(NC(=O)c4ccc(OC)c([N+](=O)[O-])c4)ccc3n2)CC1 | 2.21 | 2.42 | 2.13
O=C(/C=C/c1ccc(F)cc1)NC1CCC(CCN2CCCN(c3ccc(C(F)(F)F)cn3)CC2)CC1 (centres undefined) | 1.97 | -0.46 | -1.02
Cc1ccc(-c2noc(=O)n2CC(=O)Nc2ccccc2-c2ccccc2)cc1 | 0.59 | 0.52 | -0.17
Cc1cc(OCCCN2CCC(NC(=O)c3ccc(Br)cc3)C2)c2ccccc2n1 (centres undefined) | 24.3 | 19.2 | 13.4

Compound | inhibition [1] [%] | inhibition [2] [%] | inhibition [3] [%]
Cc1cc(O)c(CN2CCN(Cc3cccs3)CC2)cc1C(C)C | -0.44 | 0.02 | 2.94
COc1ccc(-c2cccc(NC(=O)c3ccc(C#N)cc3)c2)cc1CN(C)CCN(C)C | 2.8 | 2.9 | 0.41
Cc1ccccc1C1CCN(C2CCC(NC(=O)/C=C/c3ccc(C(F)(F)F)cc3)CC2)CC1 (centres undefined) | 0.43 | 1.57 | 1.85
COc1ccc(NC(=O)[C@H](Cc2ccccc2)Nc2cc(C)nc(Nc3ccccc3)n2)cc1 | 12.3 | 14.5 | 10.4
Cc1cccc(C)c1/N=C1\NC(=S)N(c2cccc(Cl)c2)C12CCC(C(C)(C)C)CC2 (centres undefined) | -2.68 | -1.2 | 0.24
OC(c1ccccc1)C1CN(CCC2CC3CCC2C3)CCC1(O)c1ccccc1 (centres undefined) | -0.77 | -3.69 | -3.24
CC(NC(=O)c1cc(-c2ccccc2)nc2c1cnn2C(C)C)C1CC1 (centres undefined) | 1.45 | 0.66 | 0.29
Cc1c(Cn2nc(Cl)c(N3CCNCC3)cc2=O)cccc1NC(=O)Nc1ccc(-c2ccccc2)cc1 | -2.62 | -2.29 | -0.03
O=c1cnc2ccc(F)cc2n1CCN1CCC(NCc2cc(-c3ccccc3)cs2)CC1 | 28.4 | 32.4 | 48.5
Cn1c(CN2CCC(N3CCc4cc(NC(=O)c5ccco5)ccc43)C2)cc2ccccc21 (centres undefined) | 5.51 | 4.84 | 5.36
Fc1cccc(C=NNc2ccnc3cc(Cl)ccc23)c1 | 3.49 | 4.64 | 0.64
CC(C)CN1C(=O)c2ccccc2C(C(=O)Nc2cccc(C#N)c2)C1c1cccs1 (centres undefined) | -0.23 | -1.39 | -1
O=S(=O)(NCCN1CCCC1)c1ccc(-c2cccc(CNCCc3cccs3)c2)s1 | 0.02 | 2.28 | 3.42
COc1cc(NC(=O)c2sc(-c3ccc(Cl)cc3)cc2NC(=O)N2CCCC2)ccc1OCCN1CCCC1 | 2.35 | 3.29 | 1.4
Cc1cccc(/C=C/C(=O)NC2CCC(N3CCC(c4ccccc4C)CC3)CC2)c1 (centres undefined) | -2.65 | -2.79 | -0.99
CC(c1cccc(Nc2nccc(-c3c(-c4cccc(NC(=O)c5c(F)cccc5F)c4)nn4ncccc34)n2)c1)S(C)(=O)=O (centres undefined) | -2.21 | 1.6 | 0.35
CS(=O)(=O)c1ccc(OCCCN(Cc2ccccc2C(F)(F)F)c2ccc(C#N)c(C(F)(F)F)c2)cc1 | 1.51 | 3.33 | 0.65
COc1ccc2nccc([C@@H](O)CN3CCC(NCc4cc5cc([N+](=O)[O-])ccc5[nH]4)CC3)c2c1 | 8.79 | 6.38 | 4.29
COc1ccc(-c2nc(NC(=O)CSc3ccc([N+](=O)[O-])cc3)sc2C)cc1 | 0.33 | -0.37 | -1.33
CC(C)[C@H](NC(=O)c1ccc(O)c(-c2cccc(C(F)(F)F)c2)c1)C(=O)NC1CCCc2ccccc21 (some centres undefined) | 3.9 | 2.89 | 0.81
COc1ccc(-c2cncc3ccc(C(=O)NCc4ccncc4)nc23)cc1 | 6.53 | 4.27 | 2.69
CNC(=O)c1cnc(Nc2ccc(N3CCN(C)CC3)cc2)nc1Nc1ccccc1OC | 4.96 | 4.09 | 3.41
Clc1cc(Cl)c2cc(CN[C@H]3CCC[C@@H]3CNc3nc4ccccc4[nH]3)[nH]c2c1 | 0.55 | 1.94 | 2.36
Cc1ccc2[nH]c3c(NCCCN4CCOCC4)ncnc3c2c1 | 7.43 | -2.37 | 0.92
O=C(Nc1nc(-c2ccccn2)cs1)c1ccc(Br)s1 | -1.89 | 4.54 | 0.61

Compound | inhibition [1] [%] | inhibition [2] [%] | inhibition [3] [%]
c1ccn2c(Sc3ncnc4sccc34)ncc2c1 | -0.89 | -1.87 | -1.33
CNS(=O)(=O)Cc1ccc(Nc2nccc(Nc3cccc4c3cnn4C(=O)Nc3ccccc3)n2)cc1 | 4.38 | 3.98 | 3.72
O=C(CCOc1ccccc1)NCC1CCCO1 (centres undefined) | 1.87 | -0.04 | 1.06
O=C(Nc1ccc(F)c(F)c1)c1ccc(CN2CCCN(Cc3cccc(F)c3)CC2)cc1 | 0.07 | -0.34 | 1.29
N=C(N)c1nc2ccccc2s1 | 1.87 | 1.89 | 2.04
CN(C(=O)/C=C/c1ccccc1F)C1CCN(CCCCCNC(=O)/C=C/c2ccc(Cl)c(Cl)c2)CC1 | 5.19 | 4.23 | 5.34
Cc1cccc(CNc2nc(C)cc(N[C@@H](Cc3ccccc3)C(=O)NCCOc3ccccc3)n2)c1 | 16.6 | 15.8 | 11.4
COc1ccc(NC(=O)[C@H](CC(C)C)Nc2cc(C)nc(NCc3cccc(C)c3)n2)cc1 | 9.89 | 9.82 | 7.22
COCCNC(=O)c1ccc(OC2CCN(CC(C)=Cc3ccccc3)CC2)c(Cl)c1 | 2.65 | 3.32 | 1.03
CCc1cc(CNC2CCN(CCc3c(F)cnc4ccc(OC)nc34)CC2)cc2c1OCCO2 | 23.9 | 34.5 | 19.9
COc1ccc(-c2nc(NC(=O)CSc3ccccc3)sc2C)cc1 | 9.07 | 4.4 | 6.37
CC(CCc1ccccc1)NCC(O)c1ccc2c3c(cccc13)S(=O)(=O)N2C (centres undefined) | 5.47 | 5.04 | 4.71
N#Cc1ccc(C(=O)Nc2cccc(-c3ccc(CN4CCCC4)cc3)c2)cc1 | 11.4 | 9.72 | 9.04
O=C(Nc1cccc(-c2ccc(CN3CCNCC3)cc2)c1)c1cccc(Cl)c1 | -0.47 | -1.87 | -2.68
COC(=O)COc1cc(C(=O)NCCCCN2CCC(c3ccc4c(c3OC)CCCC4)CC2)ccc1-c1ccc(Cl)cc1 | 3.39 | 2.65 | 1.4
CC1CCN(c2nc(C(=O)Nc3cccc4c3CCCC4)c(C(C)C)s2)CC1 | 3.26 | 4.73 | 6.09
Cc1ccc(-c2cc(C(=O)Nc3ccc(S(=O)(=O)N4CC(C)OC(C)C4)cc3)[nH]n2)c(O)c1 (centres undefined) | 3.32 | 2.68 | 3.48
CNCCNCc1ccc(-c2cccc(-c3nc4cc(F)ccc4[nH]3)c2)cc1 | 2.53 | 3.78 | 3.03
O=C(Nc1cccc(-c2cccc(-c3nc4ccccc4[nH]3)c2)c1)Nc1ccc(F)c(F)c1F | 2.74 | 4.36 | 3.88
CCNc1cc(C(=O)N[C@@H](Cc2ccccc2)[C@H](O)CNC2(Cc3cccc(Cl)c3)CCC2)cc(N2CCCCS2(=O)=O)c1 | -0.69 | 0.65 | 2.93
CSc1nccc(-c2ccc3ccnc(N)c3c2)n1 | 11.2 | 10.7 | 9.37
Cc1cc(OCC2CCN(c3ncc(C(=O)Nc4ccccc4)cc3Cl)CC2)ccc1F | 1.05 | -2.28 | 0.4
O=C(N[C@@H](Cc1ccccc1)C(=O)NCCN1CCCCC1)c1ccc(O)c(-c2cccc(C(F)(F)F)c2)c1 | 2.63 | 1.38 | 2.46
